# Results from PubChem BioAssay (NCI).
# The panel holds about 79,000 compounds, 15% with a hit somewhere; the sample as a whole holds those more often. Unmarked numbers belong to inactive results. The source made the active and inactive calls. Rule as the data show it: active = growth inhibition above about 70%; inactive = the rest. Where a SMILES comes first, the peptide text is derived from it. [ ]: non-standard residue; d: D form. The star is where a group is joined. mTyr = N[CH](Cc1cccc(O)c1)C(=O)O; Cbz = O=C(OCc1ccccc1)*; OBn = c1ccc(CO*)cc1
# Assays:
# [1] = NCI Yeast Anticancer Drug Screen. Data for the rad50 strain (AID 155);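 also: 0% = growth of vehicle-only cultures of the same strain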; settings: S. cerevisiae rad50 strain growth inhibition, active compounds read high
# Outline: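 Growth of the mutant yeast was measured after compound exposure and referenced to vehicle-treated cultures.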
# [2] = NCI Yeast Anticancer Drug Screen. Data for the mec2-1 strain (AID 157); settings: S. cerevisiae mec2-1 strain, active compounds read high
# Outline: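 Each compound was tested on mec2-1 yeast, a strain altered in DNA damage repair or cell cycle control. Growth inhibition is reported relative to vehicle.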
# [3] = NCI Yeast Anticancer Drug Screen. Data for the sgs1 mgt1 strain (AID 161);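 also: 0% = growth of cultures given vehicle only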; settings: S. cerevisiae sgs1 mgt1 strain, active compounds read high
# Outline: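 Test agents were incubated with a DNA-repair-mutant yeast strain. Growth was then read and compared against vehicle-treated controls.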
# [4] = NCI Yeast Anticancer Drug Screen. Data for the cln2 rad14 strain (AID 165);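 also: 0% = growth equal to vehicle treated cultures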; settings: S. cerevisiae cln2 rad14 strain, active compounds read high
# Outline: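 Test compounds were added to cln2 rad14 yeast cultures; inhibition of growth was then determined by comparison with vehicle treatment.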
# [5] = NCI Yeast Anticancer Drug Screen. Data for the bub3 strain (AID 167); settings: S. cerevisiae bub3 mutant strain, active compounds read high
# Outline: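 Whole-cell yeast assay. The mutant strain was incubated with compounds, and growth inhibition was determined by comparison with vehicle-treated cells.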
# [6] = NCI Yeast Anticancer Drug Screen. Data for the mlh1 rad18 strain (AID 175); settings: S. cerevisiae mlh1 rad18 strain growth inhibition, active compounds read high
# Outline: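 Inhibition values reflect reduced growth of mutant yeast versus vehicle-treated controls following compound exposure; the mutations affect DNA damage repair.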
# [7] = at 5.0 µM (retest, dose inferred, filed as 0.5)
# [8] = at 50.0 µM (retest, dose inferred, filed as 5.0)
Compound,"growth inhibition [1, 7]","growth inhibition [1, 8]",growth inhibition ([1]; at 50.0 µM),"growth inhibition [2, 7]","growth inhibition [2, 8]",growth inhibition ([2]; at 50.0 µM),"growth inhibition [3, 7]","growth inhibition [3, 8]",growth inhibition ([3]; at 50.0 µM),"growth inhibition [4, 7]","growth inhibition [4, 8]",growth inhibition ([4]; at 50.0 µM),"growth inhibition [5, 7]","growth inhibition [5, 8]",growth inhibition ([5]; at 50.0 µM),"growth inhibition [6, 7]","growth inhibition [6, 8]",growth inhibition ([6]; at 50.0 µM)
NCCOB1c2ccccc2Cc2ccccc21,2%,98% (active),45.6%,6%,99% (active),98.7% (active),-3%,99% (active),-3.8%,-2%,99% (active),99% (active),1%,98% (active),99.1% (active),0%,99% (active),99% (active)
CN1C(/C=C/c2ccc(O)c3ncccc23)CCC2CCCC(O)C21 (stereo unspecified),1%,94% (active),95% (active),26%,95% (active),89.6% (active),9%,94% (active),92.2% (active),-12%,91% (active),85.2% (active),8%,96% (active),92.8% (active),–,–,–
COC(=O)C(Cc1cccc(O)c1)NC(=O)C(CC(=O)OCc1ccccc1)NC(=O)OCc1ccccc1 (stereo unspecified) (Cbz-Asp(OBn)-[mTyr]-OMe; configuration not given here),-12%,70% (active),77.2% (active),-6%,21%,74.8% (active),2%,87% (active),85.7% (active),9%,64%,89.8% (active),-10%,55%,91% (active),-4%,75% (active),80.9% (active)
O=[N+]([O-])/C(C(Cl)=C(Cl)Cl)=C(/Cl)SCc1ccccc1,100% (active),99% (active),89.8% (active),100% (active),99% (active),93.4% (active),99% (active),99% (active),90.1% (active),99% (active),99% (active),91.5% (active),99% (active),99% (active),91.5% (active),–,–,–
CC(=O)Nc1ccc(N=Cc2cc(Cl)cc(Cl)c2O)cc1,82% (active),99% (active),80.2% (active),90% (active),99% (active),73.5% (active),97% (active),95% (active),89.3% (active),54%,94% (active),53%,97% (active),97% (active),81.7% (active),80% (active),99% (active),65.8%
CC(C)=CCc1c2c(c(O)c3c(=O)c(-c4ccc(O)cc4O)coc13)C=CC(C)(C)O2,-20%,95% (active),83.2% (active),-13%,97% (active),86% (active),-11%,95% (active),85.9% (active),15%,97% (active),83.2% (active),26%,96% (active),81.2% (active),–,–,–
CC1(C)CC(=O)C(C(c2ccc3c(c2)OCO3)N2CCOCC2)C(=O)C1 (stereo unspecified),-22%,-17%,99.2% (active),9%,-13%,99.5% (active),-21%,4%,99.3% (active),-9%,3%,98.2% (active),20%,-11%,98.8% (active),-26%,-27%,99.1% (active)
CC1CCC(=NNC(N)=O)CC1 (stereo unspecified),-1%,-6%,3.9%,-11%,-2%,-10.9%,-1%,-4%,2.45%,-5%,-1%,34.9%,-3%,-3%,9.5%,-1%,-4%,-19.2%
O=C(O)c1ccc(NCc2c(O)ccc3ccccc23)cc1,5%,26%,4%,9%,29%,17.4%,11%,15%,45.2%,-3%,15%,-13.9%,4%,28%,48.1%,9%,26%,19.1%
N#Cc1c(Cl)cc(Cl)n2c1nc1ccccc12,46%,97% (active),91.2% (active),29%,99% (active),94% (active),56%,100% (active),93% (active),43%,99% (active),91.7% (active),56%,99% (active),91.3% (active),43%,97% (active),92.3% (active)
